Rows were chosen to be rich in hits. Some 1.1% of all compounds tested hit in one or more screens of this group.
GC-A act: GC-A stimulated cGMP production enhancers – HEK293 GC-A cells, cGMP TR-FRET, EC30 ANP, primary screen. 0% at EC30 ANP, 100% saturating ANP. activation, % at 10 µM. hit rate 0.14% among 370,000; in the data active = activation above about 40%
aDG glyco act: activators of alpha-DG glycosylation, primary screen, uHTS, Pro5-aDG cells, AlphaScreen | AID 624168, 2012 | alpha-DG glycosylation AlphaScreen (IIH6); 0% Pro5, 100% B10-LARGE cell signal | activation, % at 10 µM | hit rate 0.22% among 360,000;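 active = activation of at least 8% versus controls, or a plate z-score of at least 8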;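 note: Pro5 are CHO cells carrying HIG-tagged alpha-DG that lacks glycosylation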
GC-B act: human GC-B receptor activators, primary screen, HEK293 GC-B cells, cGMP TR-FRET, EC30 CNP; 0% at EC30 CNP, 100% saturating CNP; activation, % at 10 µM; hit rate 0.11% among 370,000; AID 1920062, 2024;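 active = activation at 10 µM reaching about 35% in either raw or pattern-adjusted values, limit read from the data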
Target sequence (P20594 whole entry, looked up): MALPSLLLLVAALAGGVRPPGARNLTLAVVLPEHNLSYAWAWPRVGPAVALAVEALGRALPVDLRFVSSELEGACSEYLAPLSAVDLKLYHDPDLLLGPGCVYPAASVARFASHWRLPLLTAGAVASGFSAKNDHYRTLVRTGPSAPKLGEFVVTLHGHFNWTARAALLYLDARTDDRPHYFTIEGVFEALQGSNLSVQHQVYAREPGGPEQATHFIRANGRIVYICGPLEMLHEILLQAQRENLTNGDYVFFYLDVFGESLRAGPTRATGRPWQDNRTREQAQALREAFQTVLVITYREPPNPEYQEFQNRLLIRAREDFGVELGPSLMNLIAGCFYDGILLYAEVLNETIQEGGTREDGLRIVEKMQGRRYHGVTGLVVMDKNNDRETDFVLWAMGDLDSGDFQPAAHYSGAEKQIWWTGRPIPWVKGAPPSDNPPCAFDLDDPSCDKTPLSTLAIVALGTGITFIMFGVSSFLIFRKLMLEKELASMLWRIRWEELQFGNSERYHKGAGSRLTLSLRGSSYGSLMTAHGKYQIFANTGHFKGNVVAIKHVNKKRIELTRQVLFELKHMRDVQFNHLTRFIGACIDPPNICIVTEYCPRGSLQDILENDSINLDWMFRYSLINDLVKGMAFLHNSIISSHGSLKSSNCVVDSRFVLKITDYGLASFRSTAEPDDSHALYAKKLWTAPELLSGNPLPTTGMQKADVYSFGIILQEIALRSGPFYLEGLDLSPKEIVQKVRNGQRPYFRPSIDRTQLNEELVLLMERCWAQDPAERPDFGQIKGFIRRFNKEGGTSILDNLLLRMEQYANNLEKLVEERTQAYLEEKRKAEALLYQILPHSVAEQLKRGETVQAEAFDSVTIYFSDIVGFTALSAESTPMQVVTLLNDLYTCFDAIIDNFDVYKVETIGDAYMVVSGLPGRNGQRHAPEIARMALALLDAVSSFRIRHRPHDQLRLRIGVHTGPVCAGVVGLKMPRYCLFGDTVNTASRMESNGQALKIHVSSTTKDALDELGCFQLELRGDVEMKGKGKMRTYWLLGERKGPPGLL
FAS-TE inh: FAS thioesterase domain inhibitors, primary screen, biochemical, fluorescence intensity, uHTS | Fatty acid synthase (Homo sapiens), P49327 | recombinant FAS-TE, OMFH fluorogenic substrate, fluorescence endpoint | inhibition, % at 15 µM | hit rate 0.67% among 360,000;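 active = compounds whose normalised, plate-corrected inhibition of enzyme fluorescence in the single-dose primary screen is 50% or more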;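 note: 0% = DMSO with enzyme and 100% = substrate without enzyme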
FAS-TE conf: FAS thioesterase domain inhibitors, confirmation, biochemical, fluorescence intensity, single concentration; shares compounds with FAS-TE inh; recombinant FAS-TE, OMFH fluorogenic substrate; inhibition, % at 15 µM; hit rate 45% among 2,300; AID 624325, 2012;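 active = compounds inhibiting the enzyme by at least 50% at 15 µM in any one of the replicates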;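 note: 0% = enzyme with DMSO only and 100% = wells lacking enzyme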
* = called active by the depositor; nt = no result shown.

SMILES | GC-A act | aDG glyco act | GC-B act | FAS-TE inh | FAS-TE conf
CN(C)c1ccc2c(c1)OC(N)=C(C#N)C2c1cccc(F)c1 (stereo not drawn) | nt | 0 | nt | -46 | nt
C=CCNc1nc(Nc2ccc([N+](=O)[O-])cc2)nc(N2CCCC2)n1 | 5 | 0 | 0 | 44 | nt
CC(C)(C)OC(=O)NCc1ccc(CNC(=O)c2[nH]cnc2C(=O)NC2CCN(C(=O)OC(C)(C)C)CC2)cc1 | nt | 0 | nt | 54* | 40
COc1ccc2[nH]c3c(c2c1)CCN[C@]31C(=O)N(C)c2ccccc21 | 3 | nt | 1 | nt | nt
O=C(Nc1ccccc1)C1=C(c2ccccc2)S(=O)(=O)CCS1(=O)=O | 10 | -1 | 9 | 80* | 37
CCCCc1ccc(-c2csc(/C(C#N)=C\c3ccc(C)o3)n2)cc1 | -2 | 0 | 2 | 18 | nt
Cc1ccc(S(=O)(=O)Cn2nnnc2C(c2ccccc2)N2CCN(c3ccccc3)CC2)cc1 (stereo not drawn) | -2 | 1 | -4 | 57* | 8
CCOC(=O)CSc1nnc(-c2ccccc2)o1 | -1 | 0 | 1 | -6 | nt
CCc1cc2c(=O)oc(-c3ccccc3F)nc2s1 | -2 | 0 | -11 | 75* | 60*
C=CCN1C(=O)[C@@H](CC(=O)N2CCSCC2)[C@]2(C(=O)OC)CCCCC=C12 | 7 | nt | -2 | nt | nt
CC1(C(=O)N2CCC(Oc3cccnc3)CC2)CC1 | 2 | nt | -4 | nt | nt
Clc1ccc([C@H]2OC[C@@]3(CNCc4ccccn4)CS[C@H](c4ccc(Cl)cc4)N23)cc1 | -22 | nt | -12 | nt | nt
O=C(Cn1cc(C(=O)C2CC2)c2ccccc21)NCc1ccc2c(c1)OCO2 | -10 | 0 | -6 | 59* | 55*
O=C(COc1ccc2ccc(=O)oc2c1)N1CCN(c2ccccc2)CC1 | 0 | 0 | -1 | 49 | nt
O=C(NCCc1ccccc1)c1ccc(-c2ccccc2C(F)(F)F)o1 | 2 | nt | 1 | nt | nt
Cn1c(=O)oc2cc(S(=O)(=O)N3CCC(C(=O)NCc4cccs4)CC3)ccc21 | 1 | 0 | -5 | -2 | nt
COCCCNC(=O)CC1C[C@H](C(=O)N2CCOCC2)[C@@]2(CCC3CCCC3)c3[nH]c4ccc(OC)cc4c3CCN2C1=O (stereo partly drawn) | -3 | 0 | -6 | 53* | 64*
O=C(NCCCCc1ccccc1)C1CC(c2cccc([N+](=O)[O-])c2)=NO1 (stereo not drawn) | 1 | 0 | -3 | 66* | 76*
CCOC1=C2CN(S(=O)(=O)c3ccc(C)cc3)C(c3ccc(CC)cc3)CC2n2c(=O)n(-c3ccccc3)c(=O)n2C1 (stereo not drawn) | 2 | 0 | -5 | nt | nt
COc1cc(/C=C2\SC(=O)N(Cc3ccc(F)cc3)C2=O)cc([N+](=O)[O-])c1O | 7 | 0 | -3 | 68* | 37
Cc1ccc2c(c1C)-c1c(ccc(C)c1C)C(=O)C2=O | 0 | 0 | 9 | 61* | 56*
O=C(NCCc1ccccc1)C(c1cccs1)N(C(=O)CCl)c1ccc(Cl)cc1 (stereo not drawn) | -47 | 0 | -15 | 56* | 54*
CN(Cc1ccccc1)C(=O)c1ccc(NC(=O)Cc2ccc(NC(=O)C3CCCN(S(=O)(=O)c4cccc([N+](=O)[O-])c4)C3)cc2)cc1 (stereo not drawn) | -2 | 0 | 0 | 59* | 5
COc1ccc(-c2cnnn2-c2ccc(NC(=O)c3ccc(S(=O)(=O)N4CCCCC4)cc3)cc2)cc1OC | 1 | 1 | 1 | 88* | 6
O=C(CN1CCN(c2cccc(Cl)c2)CC1)Nc1ccc([N+](=O)[O-])cc1C(=O)Nc1ccccc1F | -6 | 0 | -5 | 60* | 24
CCOC1=C2CN(S(=O)(=O)c3ccc(C)cc3)[C@H](c3cccc(Cl)c3)C[C@H]2[C@H]2C(=O)N(c3ccccc3)C(=O)[C@H]2C1 | 1 | 0 | -2 | 81* | 19
